# Results reported in ChEMBL document CHEMBL5606458, “ASAP - ZIKV NS2B-NS3 protease fluorescence single point” (2024).
# Out of some 2,700 compounds screened, about 160 (5.9%) showed an effect of 50% or more. The entries come from a sample that favours strong results as a whole.
# Target: Nonstructural protein 3 (Zika virus) (UniProt A0A024AXB9)
# Sequence (A0A024AXB9 as listed by the source): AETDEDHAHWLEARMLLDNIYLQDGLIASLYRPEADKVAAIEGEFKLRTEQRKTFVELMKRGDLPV
smiles,measurement,setting,value
CCCC[C@H](NC(C)=O)C(=O)N[C@H](C(=O)NCc1ccc(CN)cc1)c1ccccc1,inhibition,"PRVABC59, Concentration 49.5 uM, Number of replicates 2.0, Standard deviation 2.0326302034025616 %",1.09%
same,inhibition,"PRVABC59, Concentration 99.01 uM, Number of replicates 2.0, Standard deviation 38.99982941752366 %",27.9%
same,inhibition,"PRVABC59, Concentration 198.0 uM, Number of replicates 2.0, Standard deviation 3.137845684278008 %",79.1%
CCCC[C@H](NC(C)=O)C(=O)N[C@H](C(=O)NCc1ccc(CN)cc1)c1ccc(OCc2ccccc2)cc1,inhibition,"PRVABC59, Concentration 49.5 uM, Number of replicates 2.0, Standard deviation 3.0246149725930045 %",4.96%
same,inhibition,"PRVABC59, Concentration 99.01 uM, Number of replicates 2.0, Standard deviation 5.4426160865401085 %",91.7%
same,inhibition,"PRVABC59, Concentration 198.0 uM, Number of replicates 2.0, Standard deviation 0.23672907001683724 %",97.8%
CCCC[C@H](NC(C)=O)C(=O)N[C@H](C(=O)Nc1ccc(C(N)=O)cc1)c1ccc(OCc2ccccc2)cc1,inhibition,"PRVABC59, Concentration 49.5 uM, Number of replicates 2.0, Standard deviation 1.0117053428289626 %",-1.83%
same,inhibition,"PRVABC59, Concentration 99.01 uM, Number of replicates 2.0, Standard deviation 0.9364545471831264 %",1.23%
same,inhibition,"PRVABC59, Concentration 198.0 uM, Number of replicates 2.0, Standard deviation 0.5455676889131452 %",17.7%
CCCC[C@H](NC(C)=O)C(=O)N[C@H](C(=O)NCc1ccc(C(N)=O)cc1)c1ccc(OCc2ccccc2)cc1,inhibition,"PRVABC59, Concentration 49.5 uM, Number of replicates 2.0, Standard deviation 2.8803277655268693 %",26.6%
same,inhibition,"PRVABC59, Concentration 99.01 uM, Number of replicates 2.0, Standard deviation 0.054514419737930774 %",98.6%
same,inhibition,"PRVABC59, Concentration 198.0 uM, Number of replicates 2.0, Standard deviation 0.07632018763310308 %",99.1%
CCCC[C@H](NC(C)=O)C(=O)N[C@@H](C(=O)NCc1ccc(C(N)=O)cc1)c1ccc(OCc2ccccc2)cc1,inhibition,"PRVABC59, Concentration 49.5 uM, Number of replicates 2.0, Standard deviation 1.682765526064386 %",-0.555%
same,inhibition,"PRVABC59, Concentration 99.01 uM, Number of replicates 2.0, Standard deviation 1.8317792493099265 %",2.22%
same,inhibition,"PRVABC59, Concentration 198.0 uM, Number of replicates 2.0, Standard deviation 1.8535860287294632 %",8.29%
COc1ccc2nc(C(F)(F)F)nc(N3CCN(c4ccc(N)nc4)CC3)c2c1,inhibition,"PRVABC59, Concentration 49.5 uM, Number of replicates 2.0, Standard deviation 0.8584962379889504 %",14.4%
same,inhibition,"PRVABC59, Concentration 99.01 uM, Number of replicates 2.0, Standard deviation 2.1800251715639205 %",28%
same,inhibition,"PRVABC59, Concentration 198.0 uM, Number of replicates 2.0, Standard deviation 1.6255789961308644 %",43.6%
CC(C)(CO)CN1CC[C@H](c2c[nH]c3ccccc23)C1,inhibition,"PRVABC59, Concentration 49.5 uM, Number of replicates 2.0, Standard deviation 3.1209329969075563 %",6.14%
same,inhibition,"PRVABC59, Concentration 99.01 uM, Number of replicates 2.0, Standard deviation 4.254828207009483 %",11.2%
same,inhibition,"PRVABC59, Concentration 198.0 uM, Number of replicates 2.0, Standard deviation 3.604090306895346 %",18.1%
CC(C)CNC(=O)c1cc(Cl)ccc1NS(=O)(=O)c1ccc(Oc2ccccc2Cl)cc1,inhibition,"PRVABC59, Concentration 49.5 uM, Number of replicates 2.0, Standard deviation 0.3286348250544809 %",58.6%
same,inhibition,"PRVABC59, Concentration 99.01 uM, Number of replicates 2.0, Standard deviation 0.058762822067828895 %",54.7%
same,inhibition,"PRVABC59, Concentration 198.0 uM, Number of replicates 2.0, Standard deviation 2.167677830824169 %",37.6%
O=C(O)c1cc(Cl)ccc1NS(=O)(=O)c1ccc(Oc2ccccc2Cl)cc1,inhibition,"PRVABC59, Concentration 15.0 uM, Number of replicates 2.0, Standard deviation 1.019095961302742 %",25.6%
same,inhibition,"PRVABC59, Concentration 49.5 uM, Number of replicates 2.0, Standard deviation 0.595671862422896 %",67%
same,inhibition,"PRVABC59, Concentration 99.01 uM, Number of replicates 2.0, Standard deviation 0.9962463002636517 %",72.9%
same,inhibition,"PRVABC59, Concentration 198.0 uM, Number of replicates 2.0, Standard deviation 0.4898259529465772 %",64.4%
COC[C@@H](C)CNC(=O)c1cc(Cl)ccc1NS(=O)(=O)c1ccc(Oc2ccccc2Cl)cc1,inhibition,"PRVABC59, Concentration 49.5 uM, Number of replicates 2.0, Standard deviation 0.1936300399043851 %",40.8%
same,inhibition,"PRVABC59, Concentration 99.01 uM, Number of replicates 2.0, Standard deviation 0.11978876131329876 %",39.9%
same,inhibition,"PRVABC59, Concentration 198.0 uM, Number of replicates 2.0, Standard deviation 0.12799289825703533 %",17.9%
